We go through 37 compounds from PubChem BioAssay (NCATS).

“And” between values parts separate entries of the source, which are not always exact repeats. Identical values can stand only once. A number with no mark means an inactive call. Records with an inconclusive call do not appear. Entries that show only a call come without a potency. The source made the active and inactive calls. Unless noted, the call rests on the fitted dose curve; in most records, active means well fitted curve in the direction sought with a large enough effect; inconclusive means small, poorly fitted or top-dose-only effect, or another doubt; inactive means no such curve, though single readings can be large; an effect the other way counts as inactive or inconclusive.

The target in assay [1] is 3',5'-cyclic-AMP phosphodiesterase 4B (Homo sapiens) (UniProt Q07343). The assay can be described thus: qHTS Assay for Inhibitors of PDE-IV (AID 607; active means well fitted activation curve with a large enough effect in the main read-out, with a control signal flat, not every such curve was filed as active). The method in brief: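 Cell-based read-out of cAMP via a modified cyclic nucleotide-gated channel and membrane potential dye (535/590 nm) in HEK293 cells expressing PDE4 endogenously. Compounds tested up to 22.9 uM final; 100 uM RO 20-1724 reference.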
Sequence of 3',5'-cyclic-AMP phosphodiesterase 4B (Homo sapiens) (Q07343 whole entry, looked up): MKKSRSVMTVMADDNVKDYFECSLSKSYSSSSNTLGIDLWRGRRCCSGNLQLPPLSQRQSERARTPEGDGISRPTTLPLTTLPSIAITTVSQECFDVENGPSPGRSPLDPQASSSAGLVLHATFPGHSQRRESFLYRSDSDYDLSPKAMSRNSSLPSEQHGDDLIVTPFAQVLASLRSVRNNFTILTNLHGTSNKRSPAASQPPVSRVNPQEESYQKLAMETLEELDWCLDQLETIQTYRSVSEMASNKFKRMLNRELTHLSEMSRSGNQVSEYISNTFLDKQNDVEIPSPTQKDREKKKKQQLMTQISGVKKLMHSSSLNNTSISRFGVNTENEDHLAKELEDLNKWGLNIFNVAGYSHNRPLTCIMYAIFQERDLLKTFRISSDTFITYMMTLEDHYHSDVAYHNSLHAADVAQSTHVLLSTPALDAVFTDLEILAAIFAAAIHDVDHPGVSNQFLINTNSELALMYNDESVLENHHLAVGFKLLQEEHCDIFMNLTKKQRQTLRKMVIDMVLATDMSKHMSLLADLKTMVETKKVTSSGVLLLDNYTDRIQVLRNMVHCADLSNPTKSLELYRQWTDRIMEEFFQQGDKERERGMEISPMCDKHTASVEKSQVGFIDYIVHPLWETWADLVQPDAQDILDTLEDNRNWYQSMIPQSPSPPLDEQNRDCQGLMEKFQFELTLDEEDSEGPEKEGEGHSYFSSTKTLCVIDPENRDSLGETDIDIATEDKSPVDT
In general terms: In qHTS, concentration-response curves come from the screen itself.

In assay [2] the target is Guanine nucleotide-binding protein G(i) subunit alpha-1 (Homo sapiens) (UniProt P63096). The assay can be described thus: qHTS Assay for Inhibitors of RGS12 GoLoco Motif Activity (Green Fluorophore) (AID 879).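 Further: negative values mean loss of peptide binding seen as reduced polarization.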 The method in brief:
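Fluorescence polarization assay: 50 nM Gαi1 with 10 nM FITC-labeled RGS12 GoLoco peptide in 10 mM Tris pH 7.5, 150 mM NaCl, 0.1 mM GDP, 0.05% NP40, 10 min at room temperature with compound.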

Assay [3] concerns the target Cytochrome P450 3A4 (Homo sapiens) (UniProt P08684). The assay can be described thus: qHTS Assay for Inhibitors and Substrates of Cytochrome P450 3A4 (AID 884). Further: nearly all actives have a fitted effect of over 50% in size. Further: potency means the concentration at half of the fitted maximal effect. The method in brief: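 20 nM human CYP3A4 with 25 uM Luciferin-PPXE (at KM) in 200 mM KPO4, preincubated 10 min with compound; NADPH regeneration started a 60 min RT reaction. Luciferin detected by luminescence, normalized to 57 uM ketoconazole as full inhibition.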

Assay [4] has the same target. The assay can be described thus: qHTS Assay for Activators of Cytochrome P450 3A4 (AID 885). Further: nearly all actives have a fitted effect of over 65% in size. The method in brief: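 Signal was normalized against complete inhibition by 57 uM ketoconazole. The reaction used 20nM CYP3A4 with 25uM Luciferin-PPXE, 10-min compound preincubation and a 60-min NADPH-supported step at RT.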
The target of assay [5] is Cytochrome P450 2D6 (Homo sapiens) (UniProt P10635). Nature of the assay: qHTS Assay for Inhibitors and Substrates of Cytochrome P450 2D6 (AID 891). Further: nearly all actives have a fitted effect of over 60% in size. Further: potency means the concentration at half of the fitted maximal effect. In outline: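 Human CYP2D6 (5 nM) with 30 uM Luciferin-ME EGE (at Km) in 100 mM KPO4, compound preincubated 10 min, then NADPH regeneration system for 60 min at room temperature. Luciferin read by luminescence; normalized to 1.43 uM quinidine.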
Sequence of Cytochrome P450 2D6 (Homo sapiens) (P10635 whole entry, looked up): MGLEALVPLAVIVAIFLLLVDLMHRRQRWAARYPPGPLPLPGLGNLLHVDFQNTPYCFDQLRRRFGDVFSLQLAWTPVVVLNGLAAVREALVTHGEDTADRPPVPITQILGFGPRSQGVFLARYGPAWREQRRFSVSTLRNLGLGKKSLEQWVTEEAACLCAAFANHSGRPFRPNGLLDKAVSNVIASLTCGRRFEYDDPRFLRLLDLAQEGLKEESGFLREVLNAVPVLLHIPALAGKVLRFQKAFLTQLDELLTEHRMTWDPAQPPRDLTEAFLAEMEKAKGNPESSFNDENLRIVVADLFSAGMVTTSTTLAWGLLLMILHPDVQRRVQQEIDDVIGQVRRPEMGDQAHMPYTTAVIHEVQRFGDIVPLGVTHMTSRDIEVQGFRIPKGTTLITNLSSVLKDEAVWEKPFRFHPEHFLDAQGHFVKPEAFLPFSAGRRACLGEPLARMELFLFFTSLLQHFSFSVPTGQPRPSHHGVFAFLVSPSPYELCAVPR

Assay [6] has as its target Cytochrome P450 2C9 (Homo sapiens) (UniProt P11712). The assay can be described thus: qHTS Assay for Inhibitors and Substrates of Cytochrome P450 2C9 (AID 883). Further: nearly all actives have a fitted effect of over 60% in size. The method in brief: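 Human CYP2C9 (10nM) with Luciferin-H at 100uM (its KM) in 25mM KPO4; compound preincubated 10 min at 37C, then NADPH regeneration for 60 min at 37C. Luciferin read by luminescence after detection reagent; normalized to 57uM sulphaphenazole as full inhibition.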

Sequence of Cytochrome P450 3A4 (Homo sapiens) (P08684 whole entry, looked up): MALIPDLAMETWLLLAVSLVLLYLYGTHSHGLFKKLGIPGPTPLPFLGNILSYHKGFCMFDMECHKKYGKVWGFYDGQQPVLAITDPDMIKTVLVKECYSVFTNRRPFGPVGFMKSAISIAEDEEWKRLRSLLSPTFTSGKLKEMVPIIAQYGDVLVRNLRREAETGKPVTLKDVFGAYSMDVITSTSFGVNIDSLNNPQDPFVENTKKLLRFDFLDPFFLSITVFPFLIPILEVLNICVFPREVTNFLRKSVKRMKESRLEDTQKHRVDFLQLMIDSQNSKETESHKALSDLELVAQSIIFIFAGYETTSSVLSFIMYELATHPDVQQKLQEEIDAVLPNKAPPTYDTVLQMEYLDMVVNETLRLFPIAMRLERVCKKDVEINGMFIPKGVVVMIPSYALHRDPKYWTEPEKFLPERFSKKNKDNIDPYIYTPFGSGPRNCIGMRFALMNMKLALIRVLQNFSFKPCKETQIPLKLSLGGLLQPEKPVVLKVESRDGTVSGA
Sequence of Guanine nucleotide-binding protein G(i) subunit alpha-1 (Homo sapiens) (P63096 whole entry, looked up): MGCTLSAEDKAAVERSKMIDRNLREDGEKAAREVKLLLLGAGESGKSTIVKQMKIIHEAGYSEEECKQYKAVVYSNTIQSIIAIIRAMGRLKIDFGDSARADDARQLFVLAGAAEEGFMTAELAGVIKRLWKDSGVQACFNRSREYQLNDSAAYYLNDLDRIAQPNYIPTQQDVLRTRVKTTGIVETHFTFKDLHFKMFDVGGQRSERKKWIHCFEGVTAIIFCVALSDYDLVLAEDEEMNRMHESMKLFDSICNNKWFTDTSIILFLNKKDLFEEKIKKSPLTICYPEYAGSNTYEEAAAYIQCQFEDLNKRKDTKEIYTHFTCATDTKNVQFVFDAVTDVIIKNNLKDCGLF
Sequence of Cytochrome P450 2C9 (Homo sapiens) (P11712 whole entry, looked up): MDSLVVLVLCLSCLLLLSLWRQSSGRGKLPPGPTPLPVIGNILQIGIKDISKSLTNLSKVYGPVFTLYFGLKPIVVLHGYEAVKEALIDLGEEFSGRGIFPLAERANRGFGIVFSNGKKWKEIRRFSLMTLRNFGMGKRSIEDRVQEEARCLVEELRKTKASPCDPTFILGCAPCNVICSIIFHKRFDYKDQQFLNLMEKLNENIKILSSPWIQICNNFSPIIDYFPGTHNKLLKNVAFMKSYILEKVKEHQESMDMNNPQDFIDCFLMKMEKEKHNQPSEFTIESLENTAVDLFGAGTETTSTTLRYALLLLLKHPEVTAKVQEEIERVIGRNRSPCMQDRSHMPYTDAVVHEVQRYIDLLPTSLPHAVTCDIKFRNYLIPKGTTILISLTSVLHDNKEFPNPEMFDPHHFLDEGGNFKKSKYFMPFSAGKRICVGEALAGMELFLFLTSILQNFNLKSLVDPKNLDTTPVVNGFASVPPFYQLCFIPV

Consider `Nc1ccc(CCN2CCN(c3cccc(C(F)(F)F)c3)CC2)cc1`, for which the Potency entry in assay [1] and in assay [2] was “inactive” throughout. The Potency in assay [3] was 7.94 µM (active). In addition, in assay [4], the outcome was inactive.

As to `Clc1cc(I)cc(Cl)c1NC1=NCCN1`, the Potency result in assay [1] and in assay [2] was “inactive” each time. Also, the Potency in assay [5] was 3.98 µM (active).

As for `CC(C)NP(=O)(NC(C)C)OP(=O)(NC(C)C)NC(C)C`, the Potency result in assay [2] is “inactive”.

Regarding `N[C@@H](Cn1oc(=O)[nH]c1=O)C(=O)O`, the Potency entry in assay [2] was “inactive”. Moreover, the compound was classed as inactive in assay [4].

Consider `CN1CCC(c2c[nH]c3ccc(O)cc23)CC1`, for which the Potency entry in assay [2] was “inactive”. Besides, the result in assay [4] was inactive.

As to `CN(N=O)c1ccc(O)c(O)c1`, the Potency result in assay [6], in assay [3] and in assay [5] was “inactive” in each case.

On to `CCCN(CCC)[C@@H]1CCc2cccc(O)c2C1`, for which the Potency result in assay [2] is “inactive”. For the same compound, the Potency in assay [5] is 3.16 µM (active) and 794 nM (active).

In the case of `CN1C2CCC1CC(OC(c1ccccc1)c1ccccc1N)C2` (stereo unspecified), the Potency result in assay [3] is “inactive”.

As for `CNC(=O)OCC[N+](C)(C)C`, the Potency entry in assay [2] and in assay [5] was “inactive” each time.

Consider `C[N+](C)(C)CC#CCN1CCCC1=O`, for which, in assay [2], the Potency entry is “inactive”. The Potency in assay [5] was 3.98 µM (active).

`CCCN(CCC)[C@H]1CCc2c(F)ccc(O)c2C1`: the Potency entry in assay [2] is “inactive”. Also, in assay [5], the Potency was 631 nM (active) and 1.58 µM (active).

For the compound `C=CCN1CC[C@]23c4c5ccc(O)c4O[C@H]2/C(=N/NC(=O)c2ccccc2)CC[C@@]3(O)[C@H]1C5`, the compound was called inactive in assay [4].

With `CC(N)Cc1ccc(O)cc1` (stereo unspecified), in assay [3], the Potency result is “inactive”.

Consider `Cc1cc(C)cc(C(=O)OC2C[C@H]3CC[C@@H](C2)N3C)c1` (stereo partly specified), for which, in assay [5], the Potency is 0.251 µM (active).

Take `C=CCC1(C(C)CCC)C(=O)N=C(S)NC1=O` (stereo unspecified): in assay [3], the Potency is 12.6 µM (active). The call in assay [4] was inactive.

For `C[N+]1(C)[C@@H]2CC[C@H]1CC(OC(=O)c1c[nH]c3ccccc13)C2` (stereo partly specified), in assay [2], the Potency result was “inactive”. For the same compound, the Potency in assay [3] was 7.94 µM (active). The result in assay [4] was inactive.

For the compound `NNC(=O)c1ccc(O)cc1`, the Potency result in assay [2] was “inactive”. Also, the Potency in assay [3] was 5.01 µM (active). Further, the result in assay [4] was inactive.

As for `Cc1[nH]c2ccc(O)cc2c1CCN`, in assay [2], the Potency result was “inactive”. Also, the call in assay [4] was inactive.

As to `NCCCP(=O)(O)O`, the Potency entry in assay [2] was “inactive”. For the same compound, the compound was called inactive in assay [4].

As to `COc1ccc2c(c1)c(CCN1CCOCC1)c(C)n2C(=O)c1cccc(Cl)c1Cl`, in assay [3], the Potency is 3.16 µM (active). The compound was called inactive in assay [4].

As for `CCC(=O)O[C@@](Cc1ccccc1)(c1ccccc1)[C@@H](C)CN(C)C`, the Potency in assay [3] was 5.01 µM (active); in assay [5], 7.94 µM (active). In assay [4], the compound was classed as inactive.

On to `c1ccc2c(c1)[I+]c1ccccc1-2`, for which the Potency entry in assay [2] was “inactive”. Besides, the Potency in assay [3] is 3.16 µM (active); in assay [5] it was 3.98 µM (active) and 794 nM (active). Further, the call in assay [4] was inactive.

Regarding `O=S1(=O)N(CCN2CC=C(c3c[nH]c4cc(F)ccc34)CC2)c2cccc3c2N1CCC3`, in assay [2], the Potency result was “inactive”. In addition, the Potency is 5.01 µM (active) in assay [3] and 0.199 µM (active) in assay [5]. Moreover, the result in assay [4] was inactive.

With `CP(=O)(O)C1=CCNCC1`, the Potency entry in assay [2] was “inactive”. Moreover, the compound was called inactive in assay [4].

Regarding `CCCn1c(=O)c2[nH]c(C3CCCC3)nc2n(CCCOC(=O)c2ccc(S(=O)(=O)F)cc2)c1=O`, the Potency entry in assay [2] was “inactive”. Further, the compound was called inactive in assay [4].

In the case of `[N-]=[N+]=CC(=O)OCC(N)C(=O)O` (stereo unspecified), the Potency result in assay [3] is “inactive”.

Regarding `C[N+]1(C)CCN(c2ccccc2)CC1`, the Potency result in assay [2] is “inactive”. Further, in assay [4], the compound was classed as inactive.

As for `NC(Cc1ccc(N(CCCl)CCCl)cc1)C(=O)O` (stereo unspecified), the compound was called inactive in assay [4].

`O=[N+]([O-])c1ccc2nc(N3CCNCC3)ccc2c1`: in assay [2], the Potency entry was “inactive”. The outcome in assay [4] was inactive.

`C[C@@H](CO)NC(=O)[C@@H]1C=C2c3cccc4[nH]cc(c34)C[C@H]2N(C)C1`: in assay [4], the result was inactive.

`Cc1c2ccncc2c(C)c2c1[nH]c1ccccc12`: the Potency entry in assay [2] is “inactive”. For the same compound, the Potency in assay [3] was 158 nM (active) and 398 nM (active); in assay [5], 31.6 µM (active) and 6.31 µM (active). The compound was called inactive in assay [4].

With `N#CC(C#N)=Cc1cc(O)c(O)c(O)c1`, the Potency entry in assay [2] is “inactive”. For the same compound, in assay [4], the compound was called inactive.

For `COc1ccc(OC)c(C(O)C(C)N)c1` (stereo unspecified), the Potency entry in assay [3] was “inactive”.

With `O=C1C=C2C=C[C@@H]3C[C@@]2(O1)[C@H]1CCCCN31`, the Potency entry in assay [3] is “inactive”.

With `COc1ccc2c(c1)/C(=C/c1cnc[nH]1)C(=O)N2`, in assay [2], the Potency entry was “inactive”. In addition, the Potency in assay [3] is 0.794 µM (active). In addition, the result in assay [4] was inactive.

Consider `Clc1ccc(Cl)cc1`, for which the Potency result in assay [3] is “inactive”.

Turning to `CC1OC1P(=O)(O)O` (stereo unspecified), the Potency entry in assay [3] was “inactive”.
